Hit rate of the full screen: of about 16,000 compounds, about 5,700 (36%) were called active. Another 24% or so got no clear call; they are omitted. The list shows a part of the results. Values without a mark were called inactive. Calls follow the shape of the dose curve; as a rule, active = well fitted curve in the direction sought with a large enough effect; inconclusive = small, poorly fitted or top-dose-only effect, or effect the other way; inactive = no such curve, though single readings can be large or run the other way.
% is scaled to controls: 0 for no effect and ±100 for the full control effect.

The target of the assay is Cytochrome P450 1A2 (Homo sapiens) (UniProt P05177). In words: Cytochrome panel assay with activity outcomes. To be noted: recombinant CYP, pro-luciferin dealkylation, luminescence, p450-cyp1a2; series mostly up to 57.1 µM.
Sequence of Cytochrome P450 1A2 (Homo sapiens) (P05177 whole entry, looked up): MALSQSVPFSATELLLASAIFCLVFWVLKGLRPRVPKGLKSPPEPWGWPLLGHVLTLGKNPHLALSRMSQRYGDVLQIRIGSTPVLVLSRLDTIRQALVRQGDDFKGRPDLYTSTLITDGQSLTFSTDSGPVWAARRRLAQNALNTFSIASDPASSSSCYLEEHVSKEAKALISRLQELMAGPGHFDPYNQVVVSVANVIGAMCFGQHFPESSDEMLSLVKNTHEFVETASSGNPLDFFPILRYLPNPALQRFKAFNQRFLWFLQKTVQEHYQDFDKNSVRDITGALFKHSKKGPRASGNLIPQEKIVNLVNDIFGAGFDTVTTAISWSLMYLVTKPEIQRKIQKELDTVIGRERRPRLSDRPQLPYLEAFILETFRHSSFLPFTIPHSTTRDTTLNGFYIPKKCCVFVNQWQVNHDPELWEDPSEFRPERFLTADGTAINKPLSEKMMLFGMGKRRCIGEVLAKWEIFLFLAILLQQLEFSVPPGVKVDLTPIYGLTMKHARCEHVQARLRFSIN
As for `CO[C@@H]1COC(=O)C/C=C\[C@@H](C)[C@H](OC)COC(=O)[C@H](COCc2ccccc2)NC(=O)C/C=C\[C@H]1C`, the activity, negative = inhibition was -0.402% [at 11.4 µM]. Turning to `CCCCOC(=O)CSc1nnc(-c2cc(OC)c(OC)c(OC)c2)o1`, the AC50 was 31.6 µM (active).

Take `Cn1cnc2c(NCc3ccccc3)nc(NCCO)nc21`: the AC50 is 5.01 µM (active). `CC(C)(C)N1C(=O)[C@H]2[C@H]3[C@H](O)[C@H](O)C/C(=N/NC(=O)OCc4ccccc4)[C@@H]3CC[C@@H]2C1=O`: the activity, negative = inhibition was -5.49% [at 11.4 µM]. For the compound `CCOC(=O)C1=NOC(CNC(=O)C2=NOC(CNC(=O)c3c(-c4ccccc4Cl)noc3C)C2)C1` (stereo not given), the AC50 result is “inactive”. Same read-out and setting: then `COc1cc2c(cc1NC(=O)c1cc(-c3cccnc3)nc3ccc(C)cc13)oc1ccccc12`, with 12.6 µM (active). On the same count and under the same terms, then `C=CCn1c(SCc2ccc(C(=O)Nc3ccccc3)cc2)nnc1-c1ccccc1`, with 14.1 µM (active); and `NC(=S)N/N=C/c1ccccc1OCc1cccc(Cl)c1`, with 2.24 µM (active); and `COc1ccc(-c2cc(-c3cc(F)ccc3O)[nH]n2)cc1OC`, with 6.31 µM (active). On the same count and under the same terms, then `COc1ccc(C(=O)NCc2cn3ccccc3n2)cc1`, with 10 µM (active); and `Cc1cccc(C)c1OCC(O)CNC(C)(C)C` (stereo not given), with “inactive”.

`CC1(CCC(=O)OC2CCCCC2)OCCO1`: the activity, negative = inhibition was -7.12% [at 11.4 µM]. With `Cc1ccccc1NC(=O)C(C)c1cccc(C(=O)c2ccccc2)c1` (stereo not given), the AC50 is 11.2 µM (active). As to `CCCCCC/C(C)=C1/SC(=S)NC1=O`, the AC50 was 2.51 µM (active). The same measure, in the same setting: then `Cc1cc2nnc(SCCCCN3C(=O)c4ccccc4C3=O)n2c2ccccc12`, with 15.8 µM (active); and `Cn1cc(C(=O)c2ccc(Cl)cc2Cl)cc1C(=O)O`, with “inactive”. Still for that read-out and setting: then `COCCn1c(=O)c(-c2cc(F)cc(F)c2)nc2cnc(Oc3ccccc3)nc21`, with 5.01 µM (active).

Take `C1CCC(N=C(NC23CC4CC(CC(C4)C2)C3)N2CCOCC2)CC1`: the AC50 entry was “inactive”. Still for that read-out and setting: then `Cc1ccc(Nc2nc(Cl)nc(N(C)C#N)n2)cc1`, with 3.55 µM (active); and `Cc1ccc(C)c(-c2nn(-c3cc(N4CCN(CCO)CC4)ccc3[N+](=O)[O-])c(=O)c3ccccc23)c1`, with “inactive”. The same measure, in the same setting: then `COc1ccc(-n2ccnc2SCC(=O)Nc2ccc(OC)cc2OC)cc1`, with 6.31 µM (active). `COc1ccc(C(=O)Nc2ccc(OCC(F)(F)C(F)F)c(C(F)(F)F)c2)cc1OC`: the AC50 result was “inactive”. Take `Cc1ccc(S(=O)(=O)NC(=O)NN2C[C@H]3CCC[C@@H]3C2)cc1`: the activity, negative = inhibition is -0.685% [at 25.6 µM].

For the compound `Cc1ccc(C)c(C(=O)CN2C(=O)c3ccccc3S2(=O)=O)c1`, the AC50 entry was “inactive”. The same measure, in the same setting: then `Cc1ccc(CS(=O)(=O)CCC(=O)NCCCN2CCCC2=O)cc1`, with “inactive”. On the same count and under the same terms, then `O=c1c2ccccc2nnn1CSc1nnc(COc2ccc(Cl)cc2)n1Cc1ccco1`, with 3.16 µM (active); and `CCCC(C(=O)OCCN(CC)CC)(c1ccccc1)c1ccccc1`, with “inactive”; and `CN(C)CC/C=C1\c2ccccc2Sc2ccc(Cl)cc21`, with 1.58 µM (active). On the same count and under the same terms, then `O=S(=O)(c1ccccc1)N1CCC2(CCCN(c3cccc(-c4ccccc4)c3)C2)CC1`, with “inactive”. Regarding `Clc1ccc(-c2cc3ccccc3[nH]2)cc1`, the half-maximal activity concentration (AC50) was 0.501 µM (active). Same read-out and setting: then `c1nc(NC2CCNCC2)c2cc(-c3ccc4c(c3)OCO4)ccc2n1`, with 12.6 µM (active); and `N#Cc1ccccc1-c1ccc2ncnc(NCCN3CCOCC3)c2c1`, with 10 µM (active); and `O=C(N=NC(=O)c1ccc2c(O)n(C3CCCCC3)c(O)c2c1)c1cccnc1`, with “inactive”. For the compound `N#CC(=C1CCCC1)c1nc(-c2ccccc2)cs1`, the AC50 was 0.631 µM (active). Same read-out and setting: then `O=C(O)c1ccc(/C=N\N=C2c3ccccc3-c3ccccc32)cc1`, with 0.126 µM (active). For `Nc1nc(-c2ccccc2)c(-c2ccccc2)c(-c2nc(N)nc(-c3ccccc3)c2-c2ccccc2)n1`, the activity, negative = inhibition is -4.5% [at 11.4 µM]. In the case of `Cc1noc(C)c1-c1ccc2ncnc(NCc3cccs3)c2c1`, the AC50 is 0.398 µM (active). Turning to `CCn1c2ccc(Cl)cc2c2nc3ccccc3nc21`, the AC50 was 0.501 µM (active). As to `CC(=O)C[C@H](c1ccc([N+](=O)[O-])cc1)c1c(O)c2ccccc2oc1=O`, the AC50 result was “inactive”. Same read-out and setting: then `COc1ccc(C(=O)N2CCC3(CCCN(Cc4ccccc4OC)C3)CC2)cc1`, with “inactive”. Consider `COc1ccc2nc(NC(C)=O)sc2c1`, for which the AC50 is 3.55 µM (active).

For `O=C(OCn1ncc(Cl)c(Cl)c1=O)c1cccc(C(F)(F)F)c1`, the AC50 is 2 µM (active).

Take `C[C@@H](c1ccccc1)N1C(=O)[C@H]2[C@H]3[C@H](O)[C@H](O)C/C(=N/OCc4ccccc4)[C@H]3CC[C@@H]2C1=O`: the activity, negative = inhibition was -3.77% [at 11.4 µM]. On to `COc1cccc(Cn2c(=O)c(-c3cccs3)nc3cncnc32)c1`, for which the AC50 was 5.01 µM (active). Regarding `COc1ccc(/C=C/C(=O)NCc2cn(C)nc2C)cc1COc1ccc(Br)cc1`, the AC50 result is “inactive”. Regarding `C/C(CCN1CCc2nc(-c3ccccc3)c(-c3ccccc3)cc2C1)=N\OC[C@@H](O)[C@@H]1O[C@@H]2OC(C)(C)O[C@@H]2[C@H]1O`, the activity, negative = inhibition was -5.51% [at 11.4 µM]. On to `O=C(Nc1ccccc1C(=O)Nc1ccc2c(c1)OCO2)c1ccco1`, for which the AC50 is 8.91 µM (active). As for `c1nc(NCCN2CCOCC2)c2cc(-c3ccc4c(c3)OCO4)ccc2n1`, the AC50 is 2.51 µM (active). Consider `COC(=O)[C@@H]1[C@@H](O)[C@]2(O)c3ccccc3O[C@]2(c2ccccc2)[C@H]1c1ccccc1`, for which the activity, negative = inhibition is -6.42% [at 11.4 µM].

Consider `CCOC(=O)c1c(NC(=O)c2c(Br)cnn2C)c(C#N)nn1-c1ccccc1`, for which the AC50 is 0.631 µM (active).

Turning to `c1ccc(/C(=N/Nc2nc3ccccc3s2)c2ccccn2)cc1`, the AC50 was 3.16 µM (active). In the case of `CC(SCc1cn2cc(Cl)ccc2n1)C(=O)O` (stereo not given), the AC50 entry is “inactive”. Same read-out and setting: then `CSC1(SC2=NCCN2)SC2(NCCN2)S1`, with 0.398 µM (active). Still for that read-out and setting: then `Cc1nn(-c2ccccc2)c(Cl)c1/C=N/NC(=O)c1ccco1`, with 7.08 µM (active); and `Cc1[nH]c2c(C)cccc2c1CCNC(=O)c1ccc2c(c1[N+](=O)[O-])C(=O)c1ccccc1C2=O`, with “inactive”. Take `Cc1ccc(S(=O)(=O)N2CCC(C(=O)NCCCOC(C)C)CC2)cc1`: the AC50 result is “inactive”.

Consider `COc1ccc(N2CC(C(=O)Nc3cc(C)on3)CC2=O)cc1` (stereo not given), for which the AC50 entry is “inactive”.

Consider `CCOc1cc(/C=C2\N=C(C)OC2=O)cc(Br)c1OCC(=O)OC`, for which the concentration at half-maximal activity (AC50) was 17.8 µM (active). Still for that read-out and setting: then `CCCC[C@@H]1C[C@H]1C(NC(=O)c1ccccc1)c1ccc(Cl)cc1` (stereo not given in full), with 1 µM (active). As for `CCc1cc2c(nc1CC)CCN(CC/C(C)=N/O[C@@H](C)CN1CCCc3nc(C)c(C)cc31)C2`, the activity, negative = inhibition is 5.54% [at 11.4 µM]. As for `CN1CCC[C@@H]1CCO[C@](C)(c1ccccc1)c1ccc(Cl)cc1`, the AC50 entry is “inactive”. On the same count and under the same terms, then `CCS(=O)(=O)N1CCC(C(=O)NCCN2CCN(Cc3ccccc3)CC2)CC1`, with “inactive”. Same read-out and setting: then `COc1ccccc1OCC(=O)N/N=C1/SCC(=O)N1Cc1ccccc1`, with 5.01 µM (active). As for `O=C(CSc1nnc(-c2ccccc2)n1-c1ccccc1)c1cccs1`, the AC50 was 14.1 µM (active). On the same count and under the same terms, then `CCCCN1C(=O)C(NC(=O)c2cccnc2)(C(F)(F)F)C2=C1CC(C)(C)CC2=O` (stereo not given), with “inactive”; and `COc1ccc(OC)c2[nH]c(=O)c(CCNC(=O)c3ccc(S(=O)(=O)N4CCCC4)cc3)cc12`, with “inactive”; and `COc1cccc(Nc2ncc3nc(C)c(=O)n(C)c3n2)c1`, with 1 µM (active). For the compound `CN(Cc1ccco1)c1nc(-c2cccc(C#N)c2)nc2ccccc12`, the AC50 was 0.1 µM (active). Regarding `CC[C@H]1CC[C@H]2[C@@H]3CC=C4C[C@H](OC(C)=O)[C@@H](N)C[C@@]4(C)[C@H]3CC[C@@]12C`, the activity, negative = inhibition is -5.9% [at 11.4 µM]. Consider `O=C1C=C[C@@H](O)[C@H]2[C@@H]3C(=O)N(c4cccc(Oc5ccccc5)c4)C(=O)[C@@H]3CC[C@H]12`, for which the activity, negative = inhibition is -5.61% [at 11.4 µM].

For `CN(C)c1ncnc2ccc(-c3cccnc3)cc12`, the AC50 is 0.2 µM (active).

On to `C/C(=N\NC(=S)Nc1ccc(F)cc1)C1CC1`, for which the AC50 was 1.78 µM (active). On the same count and under the same terms, then `CNCCCC1c2ccccc2C=Cc2ccccc21`, with “inactive”. Same read-out and setting: then `CCCCNC(=O)[C@@H]1Cc2ccccc2N1C(=O)[C@H](N)CC`, with 20 µM (active); and `COc1cccc(/C(O)=C2/C(=O)C(=O)N(Cc3cccnc3)C2c2ccco2)c1` (stereo not given), with “inactive”; and `Cc1cccc(Nc2ccccc2C(=O)OCC(=O)NCc2ccco2)c1C`, with 12.6 µM (active). The same measure, in the same setting: then `Cc1nc2c(O)cccc2c(=O)[nH]1`, with 15.8 µM (active); and `CN(C)C(N)=NCCC[C@H](N)C(=O)O`, with “inactive”.

Turning to `CCN1CCN(c2cc(=O)n(-c3cc(Cl)ccc3C)c(=O)[nH]2)CC1`, the AC50 entry is “inactive”. The same measure, in the same setting: then `COc1ccc(C(=O)N2CCC3(CC2)CCN(C(c2ccccc2)c2ccccc2)CC3)cc1`, with “inactive”; and `COc1cc(C)ccc1OCCCOc1ccccc1Br`, with 1.58 µM (active). In the case of `COCCn1c(=O)c(-c2ccc(OC)cc2)nc2cnc(N3CCNCC3)nc21`, the AC50 is 6.31 µM (active). The same measure, in the same setting: then `COc1ccc(Cc2nnc(NC(=O)CSc3ccc(C)cc3)s2)cc1OC`, with “inactive”; and `COc1cccc(NC(=O)Cc2c(C(=O)O)[nH]c3ccccc23)c1`, with “inactive”. Still for that read-out and setting: then `CCCCCOc1ccc(C(=O)NCC2(c3ccccc3)CCOCC2)cc1`, with 15.8 µM (active); and `OC(CCN1CCCCC1)(c1ccccc1)c1ccccc1`, with “inactive”. On the same count and under the same terms, then `Cc1cc(C)c2cc(C#N)c(NCCOC(=O)c3ccccc3C)nc2c1`, with 1.26 µM (active).

For the compound `Cn1cc(/C=C2/SC(=O)N(CC(=O)Nc3ccc4c(c3)OCO4)C2=O)c2ccccc21`, the AC50 entry is “inactive”. Still for that read-out and setting: then `CCC1(C)Nc2ccccc2C(=O)N1O` (stereo not given), with “inactive”; and `CCCCn1c(SCC(N)=O)nc2ccc(N3CCOCC3)cc2c1=O`, with 4.47 µM (active).

For `Nc1nc(SC/C=C\c2ccccc2)c2[nH]cnc2n1`, the AC50 was 5.01 µM (active). Same read-out and setting: then `CN(Cc1ccco1)c1ncnc2ccc(-c3cccc(NS(C)(=O)=O)c3)cc12`, with 0.398 µM (active); and `O=C(NCc1ccco1)C(c1ccccc1)N(C(=O)Cc1cccs1)c1ccccc1F` (stereo not given), with “inactive”; and `COc1ccc(NC(=O)CSc2nncn2C)c([N+](=O)[O-])c1`, with 11.2 µM (active). On the same count and under the same terms, then `CC1CCC(C(=O)NC(C(=O)N2CCC(N3CCCCC3)CC2)C(C)C)CC1` (stereo not given), with “inactive”.

(Values after PubChem BioAssay AID1851 (National Center for Advancing Translational Sciences (NCATS), 2009).)
